Test results reported in PubChem BioAssay (NCATS).
Where “and” joins values, the source holds several entries; their conditions need not be identical. Identical values can stand only once. Results filed as inconclusive are left out. Calls of active or inactive are those of the source. Calls come from the whole dose curve; as a rule, active = well fitted inhibition curve with a large enough effect; inconclusive = small, poorly fitted or top-dose-only effect; inactive = flat fitted curve, though single readings scatter.

Tests used:
PC15 = test: qHTS profiling for inhibitors of Plasmodium falciparum proliferation (AID 504749); settings: P. falciparum in erythrocytes, SYBR Green DNA, 72 h; series mostly up to 28.7 µM
Procedure, shortened: (§1)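 Quantitative HTS: compounds pinned into medium, infected erythrocytes added (0.3% parasitemia, 2.5% hematocrit), 72 h culture at 37 C under 5% CO2. Saponin/Triton lysis with SYBR Green I, overnight RT, then fluorescence read.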

PC26 = test: as above; settings: P. falciparum in erythrocytes, SYBR Green DNA, 72 h; series mostly up to 28.7 µM
Procedure, shortened: as §1

PC49 = test: as above; settings: P. falciparum in erythrocytes, SYBR Green DNA, 72 h; series mostly up to 28.7 µM
Procedure, shortened: as §1

SC27B = test: as above; settings: P. falciparum in erythrocytes, SYBR Green DNA, 72 h; series mostly up to 28.7 µM
Procedure, shortened: as §1

TAB109 = test: as above; settings: P. falciparum in erythrocytes, SYBR Green DNA, 72 h; series mostly up to 28.7 µM
Procedure, shortened: as §1

TAB113 = test: as above; settings: P. falciparum in erythrocytes, SYBR Green DNA, 72 h; series mostly up to 28.7 µM
Procedure, shortened: as §1

TAB165 = test: as above; settings: P. falciparum in erythrocytes, SYBR Green DNA, 72 h; series mostly up to 28.7 µM
Procedure, shortened: as §1

CRL-7250 = normal cell line; test: Cytotoxic Profiling of Annotated Libraries Using Quantitative High-Throughput Screening (AID 1296008); settings: Five cell lines viability, CellTiter-Glo ATP luminescence, 48-72 h; max response: stronger effect = lower value; for max response: % is set by controls: 0 for no effect and ±100 for the full control effect
Procedure, shortened: (§2)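 Compounds were pin-transferred onto cells and incubated 48 or 72 hr at 37 degree Celsius, 95% humidity. CellTiter-Glo was added, plates sat 10 min at room temperature, then ATP-coupled luminescence was imaged as the viability read-out.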

HEK293 = test: as above; settings: Five cell lines viability, CellTiter-Glo ATP luminescence, 48-72 h; max response: stronger effect = lower value
Procedure, shortened: as §2

W2 = test: qHTS profiling for inhibitors of Plasmodium falciparum proliferation (AID 504749); settings: P. falciparum in erythrocytes, SYBR Green DNA, 72 h; series mostly up to 28.7 µM
Procedure, shortened: as §1
Note: nearly all actives have a fitted effect of over 60% in size.
Potency is the fitted concentration of half-maximal effect.

CNC1CCCN(c2c(F)cc3c(=O)c(C(=O)O)cn(C4CC4)c3c2OC)C1 (centres undefined)
inactive: Potency (PC15) | Potency (PC26) | Potency (PC49) | Potency (SC27B) | Potency (TAB109) | Potency (TAB113) | Potency (TAB165) | max response (CRL-7250) -2.7% | max response (HEK293) -0.681% and -8.47%

COc1cnc(NS(=O)(=O)c2ccc(N)cc2)nc1
inactive: Potency (PC15) | Potency (PC26) | Potency (PC49) | Potency (SC27B) | Potency (TAB109) | Potency (TAB113) | Potency (TAB165) | Potency (W2) | max response (CRL-7250) -6.42% and -4.75% | outcome (HEK293)

CC(N)C12CC3CC(CC(C3)C1)C2 (centres undefined)
active: Potency (W2) 6750 nM
inactive: Potency (PC15) | Potency (PC26) | Potency (PC49) | max response (CRL-7250) 1.82% and 3.28% | max response (HEK293) -21.7% and 2.38%

Nc1nc(N)nc(-c2cc(Cl)ccc2Cl)n1
inactive: Potency (PC15) | Potency (PC26) | Potency (PC49) | Potency (SC27B) | Potency (TAB109) | Potency (TAB113) | Potency (TAB165) | Potency (W2) | max response (CRL-7250) -4.29% and -4.54% | max response (HEK293) -8.28% and -2.53%

O=c1oc2c(O)c(O)cc3c(=O)oc4c(O)c(O)cc1c4c23
active: Potency (PC15) 6310 nM | Potency (TAB165) 1410 nM | Potency (W2) 1900 nM
inactive: Potency (PC49) | max response (CRL-7250) -1.07% | outcome (HEK293)

CN(C)CCc1c[nH]c2ccc(CS(=O)(=O)N3CCCC3)cc12
inactive: Potency (PC15) | Potency (PC26) | Potency (PC49) | Potency (SC27B) | Potency (TAB109) | Potency (TAB113) | Potency (TAB165) | Potency (W2) | max response (CRL-7250) -0.155% and 1.13% | max response (HEK293) -11.2% and 1.86%

C#CCN[C@@H]1CCc2ccccc21
inactive: Potency (PC15) | Potency (PC26) | Potency (PC49) | Potency (SC27B) | Potency (TAB109) | Potency (TAB113) | Potency (TAB165) | Potency (W2) | max response (CRL-7250) -10.3% and 4.11% | max response (HEK293) -23.7% | outcome (HEK293)

Nc1nc(N)c2nc(CNc3ccc(C(=O)NC(CCC(=O)O)C(=O)O)cc3)cnc2n1 (centres undefined)
active: Potency (CRL-7250) 118 nM | Potency (HEK293) 132 nM
inactive: Potency (PC15) | Potency (PC26) | Potency (PC49) | Potency (SC27B) | Potency (TAB109) | Potency (TAB113) | Potency (TAB165) | Potency (W2)

CN(C)c1ccc(C(=C2C=CC(=[N+](C)C)C=C2)c2ccc(N(C)C)cc2)cc1
active: Potency (PC15) 708 nM | Potency (PC26) 849 nM | Potency (PC49) 1780 nM | Potency (SC27B) 501 nM | Potency (TAB109) 224 nM | Potency (TAB113) 355 nM | Potency (TAB165) 251 nM | Potency (W2) 120 nM | Potency (CRL-7250) 211 nM and 59 nM | Potency (HEK293) 237 nM and 105 nM

CCCOc1ccc(C(=O)OCCN(CC)CC)cc1N
inactive: max response (CRL-7250) -2.34% and -3.98% | max response (HEK293) -0.795% | outcome (HEK293)

COc1ccc2c(c1)c(CC(=O)OCC(=O)O)c(C)n2C(=O)c1ccc(Cl)cc1
inactive: max response (CRL-7250) -1.43% and 4.64% | max response (HEK293) -16.6% | outcome (HEK293)

CN(CCOc1ccc(CC2SC(=O)NC2=O)cc1)c1ccccn1 (centres undefined)
inactive: Potency (PC15) | Potency (PC26) | Potency (PC49) | Potency (SC27B) | Potency (TAB109) | Potency (TAB113) | Potency (TAB165) | Potency (W2) | max response (CRL-7250) 0.739% | max response (HEK293) 2.68% | outcome (HEK293)

NC(=O)N1c2ccccc2CC(=O)c2ccccc21
inactive: Potency (PC15) | Potency (PC26) | Potency (PC49) | Potency (SC27B) | Potency (TAB109) | Potency (TAB113) | Potency (TAB165) | Potency (W2) | max response (CRL-7250) 1.16% and -4.89% | outcome (HEK293)

COc1ccc2cc3[n+](cc2c1OC)CCc1cc2c(cc1-3)OCO2
active: Potency (PC15) 2240 nM | Potency (PC26) 1900 nM | Potency (PC49) 2510 nM | Potency (SC27B) 1260 nM | Potency (TAB109) 631 nM | Potency (TAB113) 1000 nM | Potency (TAB165) 794 nM | Potency (W2) 601 nM | Potency (CRL-7250) 1.06 µM and 4.18 µM | Potency (HEK293) 1.33 µM and 1.05 µM

N[C@@H](C(=O)N[C@@H]1C(=O)N2C(C(=O)O)=C(Cl)CS[C@H]12)c1ccccc1
inactive: Potency (PC15) | Potency (PC26) | Potency (PC49) | Potency (SC27B) | Potency (TAB109) | Potency (TAB113) | Potency (TAB165) | Potency (W2) | max response (CRL-7250) 3.96% and -9.13% | outcome (HEK293)

COc1ccc(C(=O)CC(=O)c2ccc(C(C)(C)C)cc2)cc1
inactive: Potency (PC15) | Potency (PC26) | Potency (PC49) | Potency (SC27B) | Potency (TAB109) | Potency (TAB113) | Potency (TAB165) | max response (CRL-7250) -14.9% and 1.38% | max response (HEK293) 1.8% | outcome (HEK293)
